Several values for one entry are separate records, joined by “and”; a condition that tells them apart may be missing. Equal entries are not always repeated. In all, about 73,000 compounds went through this assay and about 1,800 (2.5%) were called active. About 13% were inconclusive and are not listed. Only a selection was taken, and actives are over-represented in it overall. Values without a mark were called inactive. The call rests on the fitted dose curve; in most records, active means well fitted activation curve with a large enough effect; inconclusive means small, poorly fitted or top-dose-only effect; inactive means no such curve, though single readings can be large or run the other way.
Assay: qHTS Assay for Agonists of the Thyroid Stimulating Hormone Receptor: Activators of Intracellular cAMP Concentrations in Parental HEK 293; further: nearly all actives have a fitted effect of over 55% in size; on activation: % of control where 0% means no effect
Conditions: parental HEK293 CNG cAMP sensor, membrane potential fluorescence; series mostly up to 57.1 µM; activation: at the top concentration
Summary of the method: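 Counterscreen for endogenous-receptor signalling: CNG-channel HEK 293 cells report cAMP rise by membrane depolarization. After 60 min dye equilibration with 100 uM RO 20-1724, compounds incubated 30 min before bottom-read fluorescence at 590 nm.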
For `CC(C)(C)NC(=O)c1cc(NC(=O)c2ccco2)cc(NC(=O)c2ccco2)c1`, the “activation” value was 2.66%.
With `CC(C)N(CCNC(=O)c1ccc(-n2c(=O)c(=O)[nH]c3ccccc32)cc1)C(C)C` the “activation” value was -3.64%.
In the case of `CCCC[C@@H]1C[C@H]1C(NC(=O)c1ccco1)c1ccc(C(=O)OC)cc1` (stereo partly specified), the Potency is reported as 25.1 µM (active).
With `CC(=O)Nc1nonc1-c1nc2ccccc2n1Cc1ccccn1` the “activation” value was 11.6%.
Work on `CC1(C)OC(C(O)(c2ccccc2)c2ccccc2)C(C(O)(c2ccccc2)c2ccccc2)O1` (stereo unspecified) yielded an activation of 25.8% [at 11.4 µM].
With `Cc1ccc2c(c1)c1ncn(CCC3=CCCCC3)c(=O)c1n2C` the “activation” value was 18.7%.
With `Cc1c2c(nc3ccccc13)-c1cccc(=O)n1C2` the “activation” value was -3.79%.
With `O=C(Nc1ccccc1N1CCN(C(=O)c2ccccc2)CC1)c1ccc2c(c1)OCO2` the “activation” value was 6.57%.
In the case of `Cc1cccc(-n2ncc3c(N4CCc5ccccc54)ncnc32)c1`, the “activation” value is reported as 9.9%.
With `COCCCNC(=O)CSc1nc2ccc(N3CCOCC3)cc2c(=O)n1CCc1ccccc1` the “activation” value was 3.65%.
With `Fc1ccc2nc(-c3ccccc3)nc(SCc3nnc(-c4ccccc4)o3)c2c1` the “activation” value was 19.2%.
For `CCC[C@@H]1C[C@@]1(CCC)[C@@H](NC(=O)c1ccccc1)c1ccc(C(=O)OC)cc1`, the Potency was 7.94 µM (active).
For `COc1ccccc1CNc1ncncc1-c1cccnc1`, the “activation” value was 3.51%.
Work on `CC(C)CO/N=C1/C[C@@H](O)[C@@H](O)[C@@H]2[C@@H]3C(=O)N(C[C@@H]4CCCO4)C(=O)[C@H]3CC[C@@H]12` yielded an activation of 4.27% [at 11.4 µM].
In the case of `CCN(CC)C(=O)CCC(=O)Nc1ccc(C(=O)OC)cc1`, the “activation” value is reported as 2.85%.
For `CO[C@H]1COC(=O)CCC[C@@H](C)[C@H](OC)COC(=O)[C@@H](C)NC(=O)C/C=C\[C@@H]1C`, the activation was 4.76% [at 11.4 µM].
For `COc1ccc(NC(=O)CCNC(=O)Cn2ccc3ccccc3c2=O)c(OC)c1`, the “activation” value was -3.68%.
With `CCCn1c(C(O)c2cc(OC)ccc2OC)nc2ccccc21` (stereo unspecified) the “activation” value was 17.2%.
For `COCc1nc2ccccc2n1Cc1ccccc1Br`, the Potency was 31.6 µM (active).
With `Cc1ccc(S(=O)(=O)NCC(=O)OCC(=O)N2CCc3ccccc32)cc1` the “activation” value was -6.34%.
For `CCOc1ccc(C(CC(=O)O)NC(=O)COc2ccccc2)cc1` (stereo unspecified), the “activation” value was 22.8%.
In the case of `Cn1c(/C(C#N)=C2/CCCCCN2)nc2ccccc21`, the “activation” value is reported as 8.85%.
In the case of `CC(=O)NC(C)c1nc2ccccc2n1Cc1ccccc1F` (stereo unspecified), the “activation” value is reported as 11.7%.
In the case of `COc1ccc(CCNC(=O)CSc2nc(C)nc3c2oc2ccccc23)cc1OC`, the “activation” value is reported as 0.977%.
With `CC12CCC(C(=O)N3CCN(c4ncccn4)CC3)(c3nc4ccccc4nc31)C2(C)C` (stereo unspecified) the “activation” value was 12.7%.
For `Cc1noc(C)c1-c1nc(Nc2ccccc2)c2ccccc2n1`, the “activation” value was -3.31%.
In the case of `O=C(Nc1cccnc1)c1ccc2c(c1)OCO2`, the “activation” value is reported as 4.06%.
In the case of `CCCOc1ccc2c3c(c(=O)oc2c1OCCC)CCC3`, the Potency is reported as 3.16 µM (active).
For `COc1ccc(OC)c(C(=O)c2coc3ccc(O)c(CN4CCOCC4)c23)c1`, the “activation” value was 17.1%.
`C[C@@H]1/C=C\CC(=O)OC[C@H]2O[C@@H](C=C[C@@H]2O)[C@H](C)/C=C\CC(=O)OC[C@H]2O[C@H]1C=C[C@@H]2O` showed an activation of -6.65% [at 11.4 µM].
For `Cc1nc2cnc(Nc3ccccc3)nc2n(Cc2ccc(F)cc2)c1=O`, the “activation” value was 26.3%.
For `Cc1ccc(Cn2c(NC(=O)c3ccco3)nc3ccccc32)cc1`, the Potency was 25.1 µM (active).
With `Cc1ccc(S(=O)(=O)Cn2nnnc2CN2CCN(Cc3ccc4c(c3)OCO4)CC2)cc1` the “activation” value was 20%.
In the case of `COc1ccc(CCN2CNc3c(c(=O)n(C)c(=O)n3C)C2)cc1OC`, the “activation” value is reported as 1.78%.
In the case of `Cc1ccc(C(=O)NC2CC(C)(C)NC(C)(C)C2)c(C)c1`, the “activation” value is reported as 0.884%.
In the case of `CC(Sc1nc2ccccc2c(=O)n1Cc1ccco1)C(=O)c1ccccc1` (stereo unspecified), the Potency is reported as 15.8 µM (active).
In the case of `Cc1cc(C)c(C#N)c(SCc2ccc3c(c2)OCO3)n1`, the Potency is reported as 20 µM (active).
Compound `CC(C)CN1CCc2nc(-c3ccccc3)c3c(c2C1)COC(C)C3` (stereo unspecified) has an activation of -2.08% [at 11.4 µM].
For `Cc1ccc2nc(S(=O)(=O)O)[nH]c2c1`, the “activation” value was 0.944%.
In the case of `CCOC(=O)C(C(=O)OCC)C(C#N)c1ccccc1` (stereo unspecified), the “activation” value is reported as 14.2%.
With `COc1cccc(C(=O)Nc2c3c(nn2-c2cccc(C)c2C)CS(=O)(=O)C3)c1OC` the “activation” value was 17.4%.
With `Cc1ccc(-c2nc(CS(=O)CC(=O)N3CCN(c4ncccn4)CC3)c(C)o2)cc1` (stereo unspecified) the “activation” value was 5.16%.
For `CN(C)c1ccc(NC(=O)c2ccncc2)c2ccccc12`, the “activation” value was -2.48%.
For `Cc1noc(C)c1CSc1nc2cc(S(=O)(=O)N3CCOCC3)ccc2o1`, the “activation” value was 0.104%.
For `Cc1ccc(N2CCN(S(=O)(=O)c3ccc(F)cc3)CC2)c(C)c1`, the “activation” value was 12.7%.
For `Cc1ccnc(N)c1`, the “activation” value was 16.3%.
In the case of `Cc1nn(Cc2ccccc2)c(Cl)c1C(=O)OC1CCOC1=O` (stereo unspecified), the “activation” value is reported as 2.04%.
In the case of `O=C(OCC(COC(=O)c1ccccc1)(COC(=O)c1ccccc1)COC(=O)c1ccccc1)c1ccccc1`, the “activation” value is reported as 20%.
For `CCOC(=O)[C@]1(C(/C=C/c2ccco2)NC(=O)OC)CCCC1=O` (stereo partly specified), the activation was 0.322% [at 11.4 µM].
In the case of `O=C(Nc1c(-c2ccccc2)nc2c(Br)cc(Br)cn12)c1ccco1`, the Potency is reported as 20 µM (active).
For `N[C@H](C(=O)O)c1ccc(C(=O)O)c(O)c1`, the “activation” value was -2.63%.
With `COc1ccc(CNc2ncncc2-c2ccccc2OC)c(OC)c1` the Potency was 25.1 µM (active).
In the case of `CO[C@H]1COC(=O)[C@H](Cc2ccccc2)NC(=O)C/C=C\[C@@H](C)[C@H](OC)COC(=O)C/C=C\[C@@H]1C`, the activation is reported as 25.1% [at 11.4 µM].
With `COc1ccc(-c2c3c(=O)n(C)c(=O)n(C)c3cn2NC(C)=O)cc1` the “activation” value was -1.58%.
With `C=CCc1cccc2cc(C(=O)OCC)c(=O)oc12` the “activation” value was 12.2%.
For `C/C(CCN1CCc2nc(-c3ccccc3)c(-c3ccccc3)cc2C1)=N\O[C@@H](C)c1cn([C@@H]2COC[C@@H]2O)nn1`, the activation was 0.56% [at 11.4 µM].
With `CC(C)c1ccc2c([Si](C)(C)C)c3c(nc2c1)-c1cccc(=O)n1C3` the “activation” value was 2.88%.
With `Cc1ccc(NC(=O)CSc2nnc(-c3cnccn3)n2Cc2ccco2)cc1C` the “activation” value was 0.776%.
For `Fc1ccc(-c2nnc3sc(-c4ccc5c(c4)OCO5)nn23)cc1`, the “activation” value was 23.4%.
With `CCOc1ccc(CN(Cc2ccco2)C(c2cccs2)c2nnnn2C(C)(C)C)cc1` (stereo unspecified) the “activation” value was 21.3%.
With `N#Cc1nc(COc2ccc(Cl)cc2)oc1N1CCCC1` the Potency was 15.8 µM (active).
In the case of `O=C(CSc1nnc(-c2cccs2)n1-c1ccccc1)NCc1ccco1`, the “activation” value is reported as 23.2%.
In the case of `O=C(CC1(O)C(=O)N(CN2CCOCC2)c2ccccc21)c1ccccc1` (stereo unspecified), the “activation” value is reported as 1.28%.
For `COc1ccc(OC)c(C(=O)c2ccc(C(=O)O)cc2)c1`, the “activation” value was 2.61%.
In the case of `CCOc1ccc2c(c1)cc(CN(C(=O)CC)C1CCCCC1)c1nnnn12`, the Potency is reported as 20 µM (active).
In the case of `CCC(=O)Nc1ccccc1N1CCN(S(C)(=O)=O)CC1`, the “activation” value is reported as 13%.
In the case of `CN(C(=O)c1ccccn1)c1nnc(-c2ccccn2)s1`, the “activation” value is reported as -4.34%.
In the case of `COc1ccccc1CNc1ncncc1-c1cccc(NS(C)(=O)=O)c1`, the “activation” value is reported as 0.742%.
For `CCOC(=O)c1ccc(COC(=O)c2cc(=O)[nH]c3ccccc23)o1`, the “activation” value was 3.05%.
For `CCCCCCCCCCCC(=O)O[C@H](CC(=O)O)C[N+](C)(C)C`, the “activation” value was 10.1%.
With `O=C(NCc1ccco1)c1cc(-c2cccnc2)nc2ccc(Cl)cc12` the Potency was 31.6 µM (active).
For `CCCC(=O)N1c2ccc(-c3csc(N)n3)cc2CC1C` (stereo unspecified), the “activation” value was -11.7%.
With `Cc1ccc(C(=O)Nc2nnc(-c3ccncc3)s2)o1` the “activation” value was -13.3%.
In the case of `COc1ccc(C2C(C#N)=C(N)Oc3n[nH]c(C)c32)cc1CN1CCN(c2ccc(F)cc2)CC1` (stereo unspecified), the “activation” value is reported as -7.97%.
For `CCC(C)(C)NC(=O)C(c1cccn1C)N(Cc1ccc(C)cc1)C(=O)Cn1nnc2ccccc21` (stereo unspecified), the Potency was 15.8 µM (active).
In the case of `COC(=O)c1ccc(C2C3=C(Nc4nnnn42)c2ccccc2OC3)cc1` (stereo unspecified), the Potency is reported as 12.6 µM (active).
For `O=C(CN1C(=O)CSc2ncccc21)N1CCOCC1`, the “activation” value was -3.29%.
For `COC(=O)C1=C(C)N(Cc2ccccc2)C2=C3C(=O)N(c4ccccc4)C(=O)C3[C@@](O)(C(=O)OC)C(=O)N2C1c1ccccc1` (stereo partly specified), the activation was 9.18% [at 11.4 µM] and 2.67% [at 11.4 µM].
For `COc1ccccc1-c1nc(NCc2cccs2)c2ccccc2n1`, the Potency was 25.1 µM (active).
In the case of `CCCCn1c(SCC(=O)NCC2CCCO2)nc2ccc(N3CCOCC3)cc2c1=O` (stereo unspecified), the “activation” value is reported as 2.7%.
With `Cc1cc(C)c(C#N)c(SCc2ccccc2C(=O)O)n1` the “activation” value was 5.96%.
For `O=C(c1ccco1)N1CCN(C(=O)C2c3ccccc3Oc3ccccc32)CC1`, the “activation” value was 14.5%.
For `O=C(Nc1nnc(CCc2ccccc2)s1)C1CCCO1` (stereo unspecified), the “activation” value was -1.9%.
For `CN(Cc1ccco1)c1ncncc1-c1ccoc1`, the “activation” value was 11.1%.
With `CN(Cc1ccco1)c1cc(-c2ccccc2C(F)(F)F)ncn1` the “activation” value was 22.4%.
With `CCCCOc1ccc(-c2nnc(-c3ccco3)o2)cc1` the Potency was 20 µM (active).
With `CCc1ccc(NC(=O)CSc2nc3ccccc3c(=O)n2CCN2CCOCC2)cc1` the Potency was 31.6 µM (active).
In the case of `COCc1nnc(NC(=O)CS(=O)(=O)Cc2ccccc2)s1`, the “activation” value is reported as 0.984%.
With `N#CC1=C(N)OC2=C(C(=O)CCC2)C1C1CC=CCC1` (stereo unspecified) the “activation” value was 9.36%.
Work on `CO[C@H]1COC(=O)[C@@H](C)NC(=O)C/C=C\[C@@H](C)[C@H](OC)COC(=O)C/C=C\[C@@H]1C` yielded an activation of 2.45% [at 11.4 µM].
For `COc1ccccc1-c1cc(NCc2cccs2)ncn1`, the Potency was 31.6 µM (active).
With `COC(=O)Cn1cc(C(=O)c2cccs2)c2ccccc21` the “activation” value was 18.6%.
For `COc1cccc(Cn2c(=O)c(C)nc3cnc(Oc4ccccc4)nc32)c1`, the Potency was 12.6 µM (active).
With `COC(=O)[C@@H]1CC[C@H](C)[C@@H](c2ccc(C)cc2)N1C(=O)c1ccc(/C=N\OC[C@@H](O)COCc2ccco2)cc1` the activation was 44.4% [at 11.4 µM].
With `C=CCn1c(COc2ccccc2)nnc1SCC(=O)NCC(=O)OCC` the “activation” value was -0.938%.
With `Cc1cc(C)n(C(=O)c2ccc(C)c(S(=O)(=O)N3CCOCC3)c2)n1` the “activation” value was 23.4%.
For `Cn1c(SCC(=O)c2cccs2)nnc1-c1ccco1`, the “activation” value was -17.6%.
For `CCOC(=O)C1CCN(C(=O)Cn2cc(C#N)c3ccccc32)CC1`, the “activation” value was -2.07%.
In the case of `Cc1nc2cnc(N3CCN(C)CC3)nc2n(C[C@H]2CCCO2)c1=O`, the “activation” value is reported as -4.71%.
For `O=C(c1cc(C(F)(F)F)cc(C(F)(F)F)c1)N1CCC2(CCCN(c3ccccn3)C2)CC1`, the Potency was 25.1 µM (active).
For `CCOc1ccc2nc(NCCNS(=O)(=O)c3ccccc3)c(C#N)cc2c1`, the “activation” value was 26.9%.
Potency means the concentration at half of the fitted maximal effect.
